HP1b chromo inh = HP1-beta chromodomain-methylated histone interaction inhibition; AID 540317; P83916; AlphaScreen HP1-beta / biotin-H3K9me3 peptide binding; hit rate 0.56% among 390,000; Potency, µM (titrated, usually from 114 µM), for inactives: at the top dose activity change, negative = inhibition, most hits filed as inhibitors; note: nearly all actives have a fitted effect of over 70% in size
Target sequence (P83916 whole entry, looked up): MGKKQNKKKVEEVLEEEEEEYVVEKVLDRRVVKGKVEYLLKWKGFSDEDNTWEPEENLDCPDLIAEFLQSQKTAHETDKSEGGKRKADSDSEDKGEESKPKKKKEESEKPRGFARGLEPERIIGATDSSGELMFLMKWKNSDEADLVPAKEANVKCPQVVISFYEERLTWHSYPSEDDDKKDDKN
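HP1-beta protein (50 nM final) preincubated 30 min at room temperature with biotinylated H3(1-18)K9me3 peptide (50 nM) in PBS pH 7.4, 0.01% Tween-20, then compound added for 30 min. AlphaScreen streptavidin donor/nickel chelate acceptor beads (10 ug/mL final), 30 min dark, luminescence read.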
G9a block = blocks human histone lysine methyltransferase G9a; AID 504332; hit rate 8.8% among 350,000; G9a H3K9 monomethylation, AlphaScreen, 2 h; Q96KQ7; Potency, µM (titrated, usually from 102 µM), without a hit: at the top dose activity, negative = inhibition, usual class: inhibitors; note: % is set by controls: 0 for no effect and ±100 for the full control effect; nearly all actives have a fitted effect of over 75% in size
Target sequence (Q96KQ7 913-1193 limits assumed): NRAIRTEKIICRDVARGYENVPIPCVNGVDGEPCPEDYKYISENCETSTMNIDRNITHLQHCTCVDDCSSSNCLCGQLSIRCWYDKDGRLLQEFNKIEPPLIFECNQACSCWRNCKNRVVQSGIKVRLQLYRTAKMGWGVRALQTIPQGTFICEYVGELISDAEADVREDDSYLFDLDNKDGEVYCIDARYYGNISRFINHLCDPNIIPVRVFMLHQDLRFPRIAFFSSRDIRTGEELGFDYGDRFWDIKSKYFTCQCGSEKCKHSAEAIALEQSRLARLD
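G9a (20 nM) was preincubated 15 min with compound, then reacted 2 h at room temperature with 500 nM biotin-H3K9 peptide and 20 µM SAM. Monomethyl-H3K9 detected by AlphaScreen using anti-H3K9me1 antibody.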
L3MBTL1 inh = inhibitors of human L3MBTL1; Q9Y468; AlphaScreen L3MBTL1–H3K9me1 peptide binding; Potency, µM (top dose mostly 57.1 µM), for inactives: at the highest dose activity, negative = inhibition, most hits filed as inhibitors; hit rate 0.66% among 230,000; AID 485360; note: % is set by controls: 0 for no effect and ±100 for the full control effect; nearly all actives have a fitted effect of over 60% in size
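First, the protein-peptide complex forms for 30 min at room temperature (L3MBTL1 50 nM, biotinylated H3K9me1 peptide 75 nM). Next, compounds are pin-transferred and incubated 30 min. Finally, AlphaScreen beads are added and read after 30 min.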
Sfp inh = inhibitors of Bacillus subtilis Sfp phosphopantetheinyl transferase; Potency, µM, inactives show largest response in the series, negative = inhibition, actives largely listed as inhibitors; hit rate 3.5% among 310,000; Biochemical Sfp PPTase activity, qHTS; AID 1490; Q9F4F7;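 note: the enzyme is Sfp with the accession as filed and its product quenches rhodamine fluorescence; 0% = enzyme reaction without inhibitor and -100% = no enzyme wells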
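Fluorescence-quenching assay: 15 nM Sfp-PPTase preincubated 15 min at room temperature with compound, then 5 uM rhodamine-CoA and 12.5 uM BHQ-2-labelled YbbR peptide added. Fluorescence (ex 525/em 598 nm) read at start and after 30 min; difference gives rate.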
JMJD2A Tudor = JMJD2A Tudor domain (human) inhibition | AlphaScreen JMJD2A-Tudor / H3K4me3 peptide binding | hit rate 4.4% among 390,000 | Potency, µM (series often up to 114 µM), for inactives: at the highest dose activity change, negative = inhibition, hits mostly inhibitors | O75164; note: % is set by controls: 0 for no effect and ±100 for the full control effect; nearly all actives have a fitted effect of over 50% in size
BAZ2B block = BAZ2B (human) inhibition. Potency, µM (titrated, usually from 114 µM), for inactives: top-dose activity change, negative = inhibition, actives largely listed as inhibitors. AID 504333. Q9UIF8. AlphaScreen BAZ2B-H3K14Ac peptide displacement. hit rate 4.4% among 360,000; note: % is set by controls: 0 for no effect and ±100 for the full control effect; nearly all actives have a fitted effect of over 60% in size
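Compounds, titrated to a top concentration of 110 uM, were incubated 30 min at room temperature with preformed BAZ2B/acetyl-K14 H3 peptide complex (50 nM each). Proximity signal was measured by AlphaScreen after 20 min with beads.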
Numbers without * were called inactive; ? = inconclusive; nt = not tested or not shown; [ ] = another dose, or the depositor's remark. The list is not random: actives were taken first. Their share in the collection is about 12%. Calls come from the whole dose curve; as a rule, active = well fitted curve in the direction sought with a large enough effect; inconclusive = small, poorly fitted or top-dose-only effect, or another doubt; inactive = no such curve, though single readings can be large; an effect the other way counts as inactive or inconclusive. Potency is the fitted concentration of half-maximal effect.

SMILES	HP1b chromo inh	G9a block	L3MBTL1 inh	Sfp inh	JMJD2A Tudor	BAZ2B block
CCOC(=O)COn1c(=O)c(=O)n(O)c2ccccc21	5%	45µM*	-6%	-7%	50µM*	-5%
COc1ccc2c(c1)c1nc3ccccc3nc1n2Cc1ccc(OC(C)C)c(OC)c1	78%	5%	4%	14µM*	1%	31%
COc1cc(OC)c(NC(=O)c2c(C)oc3ncn(C)c(=O)c23)cc1Cl	21%	1%[59 µM]	nt	nt	-14%	-4%
O=C(O)c1cccc(NC(=O)C2C3C=CC(C3)C2C(=O)O)c1 (stereo not drawn)	34%	50µM*	?	-10%	-26%	2%
Cc1nc2c(c(C)nn2-c2ccccc2)c(C)c1CCC(=O)Nc1ccc(F)cc1	44%	14%[59 µM]	nt	nt	0%	-12%
Cn1c(SCC(=O)N=Nc2c(O)[nH]c3ccccc23)nc2ccccc21	nt	-6%	-2%	2%	nt	10%
Cc1nn(-c2cccc(Cl)c2)c2c1C(c1ccncc1)C(C#N)=C(N)O2 (stereo not drawn)	?	?	-27%	-9%	79µM*	40µM*
Cc1ccccc1OCC(=O)N/N=C/c1cccc2cccnc12	14%	nt	nt	-3%	50µM*	40µM*
CCOc1ccc(OCC(=O)c2c(O)c3ccccc3oc2=O)cc1	?	3.2µM*	-2%	28µM*	11µM*	50µM*
COc1ccc(-c2cc(C(=O)N3CCN(c4ccccc4O)CC3)c3ccccc3n2)cc1	14%	?	2%	nt	-33%	-38%
Cn1c(=O)[nH]c(=O)c2c1nc(SCCN1CCCCC1)n2CCCc1ccccc1	-10%	8.9µM*	4%	3.5µM*	?	-31%
Cc1ccc(NC(=O)C2CCN(C(=O)c3cnn(-c4ccccc4)c3-n3cccc3)CC2)cc1C	16%	8%[59 µM]	nt	nt	-18%	-21%
CCOC(=O)c1c(C)[nH]c(CCC(=O)NCCCN2CCN(c3ccccc3F)CC2)c1C	9%[57 µM]	-7%[59 µM]	nt	nt	?	-28%
COc1ccc(C(=O)Nc2nnc(C)s2)cc1	32%	-1%[59 µM]	nt	nt	-9%	1%
N#CCCN(C(=S)NC(=O)c1ccco1)c1ccccc1F	-20%	25µM*	1%	22µM*	-33%	-24%
Cn1c(=O)oc2cc(S(=O)(=O)NC(Cc3ccccc3)C(=O)Nc3ccc(F)c(Cl)c3)ccc21 (stereo not drawn)	14%	0%[59 µM]	nt	nt	-14%	-12%
COCCn1c(SCC(=O)Nc2ccc(Br)cc2)nc2c([nH]c3ccccc32)c1=O	27%[57 µM]	11%[59 µM]	nt	nt	-8%	6%
CN(C)Cc1cc(C(C)(C)C)c(O)c(C(C)(C)C)c1	-11%	50µM*	-2%	5%	-18%[11.4 µM]	-9%
CC(C)(C)NC[C@H](O)COc1cccc2c1CCC(=O)N2	nt	23%[21.5 µM]	nt	12%	nt	nt
COCCn1c(CN2CCc3ccccc3C2)nc2c1c(=O)n(C)c(=O)n2C	33%	nt	3%	9%	-2%	-5%
O=C(O)c1cc(-c2ccc(-c3ccc(F)cc3)o2)nc2ccccc12	35%	-101%[59 µM]	nt	3.5µM*	0%	?
C/C=C\c1ccc(OC)cc1	nt	31%[59 µM]	nt	26%	nt	nt
O=C(C(c1ccccc1)c1ccccc1)N1CCN(Cc2ccncc2)CC1	?	?	-1%	?	?	?
O=C(NCCc1ccc(C(F)(F)F)cc1)C1CCC(=O)N(CCCN2CCCC2=O)C1 (stereo not drawn)	22%	nt	3%	10%	-11%	-5%
COc1cc(S(=O)(=O)N2CCOCC2)ccc1NC(=O)CSc1nnc(N)s1	43%	45µM*	6%	3%	5%	3%
SMILES	HP1b chromo inh	G9a block	L3MBTL1 inh	Sfp inh	JMJD2A Tudor	BAZ2B block
CCN(C(=O)CSc1nnc(C)n1Cc1ccccc1)C1CCS(=O)(=O)C1 (stereo not drawn)	45%	25µM*	nt	-1%	1%[11.4 µM]	-9%
CCCCCCCC1=Cc2ccc(F)cc2C(C(C(C)=O)C(=O)OC)N1C(=O)OC (stereo not drawn)	nt	nt	nt	6%	nt	nt
CC(C)(C)OC(=O)N1CCc2nc(N3CCN(c4ncccn4)CC3)ncc2C1	44%	7%[59 µM]	nt	nt	9%	1%
Cc1c(CCO)c(=O)n2c([nH]c3ccccc32)c1C#N	38%	-8%	nt	13%	-4%	-11%
CCc1ccc(CNC(=O)C2CCN(S(=O)(=O)N3CC(C)CC(C)C3)CC2)cc1 (stereo not drawn)	26%	2%	nt	12%	-10%	50µM*
O=c1[nH]c(=S)c2ncn(-c3ccccc3)c2[nH]1	-7%	25µM*	4%	18µM*	14µM*	?
CC(=O)[O][Al][O]C(C)=O	nt	31%[59 µM]	nt	21%	nt	nt
COc1cccc(Nc2nc(-c3ccc(O)cc3)cs2)c1	-9%	50µM*	-8%	-2%	?	?
COc1ccc(-n2c(=O)c(-c3cccc(F)c3)nc3cncnc32)cc1	nt	9%[0.501 µM]	nt	25%	nt	nt
CCOC(=O)C1CCCN(C(=O)c2cc3c(=O)n(C)c4ccccc4c3s2)C1 (stereo not drawn)	32%	3%[59 µM]	nt	nt	-17%	nt
O=C(/C=C/c1c(C(=O)O)[nH]c2cc(Cl)cc(Cl)c12)Nc1ccccc1	nt	nt	nt	22%	nt	nt
CCCCN(C(=O)CCCSc1nc2ccccc2[nH]1)c1c(N)n(Cc2ccccc2)c(=O)[nH]c1=O	16%	10µM*	nt	2%	-2%	-9%
CCc1ccccc1NC(=O)c1cc2sccc2n1C	0%	?	nt	-5%	?	0%
Nc1c(C(=O)c2ccccc2)sc2snc(SCC(=O)c3ccccc3)c12	17%	6%[12.7 µM]	-6%	40µM*	22%[11.4 µM]	-34%
CC(C)Cc1nnc(NC(=O)CN2C(=O)c3ccccc3C2=O)s1	-17%	25µM*	7%	22µM*	-9%	-31%
COCCn1c(-c2ccc(-c3ccc([N+](=O)[O-])cc3Br)o2)nc2c1c(=O)[nH]c(=O)n2CC(C)C	21%	35µM*	-6%	28µM*	-20%	-29%
Cc1ccc(C)c2c1NC(C(=O)O)C1CC=CC21 (stereo not drawn)	22µM*	nt	nt	nt	20µM*	nt

Screening data deposited in PubChem BioAssay by National Center for Advancing Translational Sciences (NCATS).
